Screens as filed in PubChem.
Sampled rows, rich in hits. Any-hit rate of the full collection: about 10%.
G9a block – blocks human histone lysine methyltransferase G9a; 8.8% of 350,000 active; Potency, µM (doses to about 102 µM), for inactives: top-dose activity, negative = inhibition, actives largely listed as inhibitors; AID 504332; G9a H3K9 monomethylation, AlphaScreen, 2 h; Q96KQ7; note: % is set by controls: 0 for no effect and ±100 for the full control effect; nearly all actives have a fitted effect of over 75% in size
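Step 1: enzyme (final 20 nM) with compound, 15 min RT. Step 2: substrate peptide 500 nM and SAM 20 uM, 2 h RT. Step 3: anti-H3K9me1 antibody and AlphaScreen beads, 10 min, then plate read.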
BAZ2B block – BAZ2B (human) inhibition; Potency, µM (top dose mostly 114 µM), inactives show top-dose activity change, negative = inhibition, usual class: inhibitors; Q9UIF8; 4.4% of 360,000 active; AlphaScreen BAZ2B-H3K14Ac peptide displacement; note: % is set by controls: 0 for no effect and ±100 for the full control effect; nearly all actives have a fitted effect of over 60% in size
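Inhibition is scored as reduced AlphaScreen emission. The BAZ2B/b-H3(5-23)K14Ac complex (50 nM each) in PBS pH 7.4, 0.01% Tween-20 meets compound (up to 110 uM) for 30 min at RT before bead addition.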
GLS inh – inhibitors of human glutaminase (GLS); O94925; GLS enzymatic activity, qHTS titration; Potency, µM (series often up to 45.5 µM), for inactives: at the top dose activity change, negative = inhibition, hits mostly inhibitors; 0.21% of 410,000 active; AID 624170; note: % is set by controls: 0 for no effect and ±100 for the full control effect
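hKGA; 45 mM KH2PO4 pH 8.2 + 0.02% Tween-20; cpd via pin tool; 1 mM Gln soln; GluOx/HRP/Amplex Red; RT 30 min; fluor. t0 & final.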
HP1b binding inh – blocks HP1-beta chromodomain binding to methylated histone tails; AlphaScreen HP1-beta / biotin-H3K9me3 peptide binding; Potency, µM (doses to about 114 µM), inactives show at the highest dose activity change, negative = inhibition, actives largely listed as inhibitors; 0.56% of 390,000 active; AID 540317; P83916; note: nearly all actives have a fitted effect of over 70% in size
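Compound inhibition of the preformed complex between 50 nM HP1-beta and 50 nM biotinylated H3K9me3 peptide was read by AlphaScreen. Buffer was PBS pH 7.4 with 0.01% Tween-20. Incubations ran 30 min at room temperature, with 10 ug/mL donor/acceptor beads.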
JMJD2A Tudor – inhibitors of human JMJD2A Tudor domain. AlphaScreen JMJD2A-Tudor / H3K4me3 peptide binding. Potency, µM (titrated, usually from 114 µM), for inactives: top-dose activity change, negative = inhibition, hits mostly inhibitors. 4.4% of 390,000 active. O75164. AID 504339; note: % is set by controls: 0 for no effect and ±100 for the full control effect; nearly all actives have a fitted effect of over 50% in size
Active calls of the source: *; u = inconclusive; x = not tested or not shown; [ ] = remark or other dose. Calls come from the whole dose curve; as a rule, active = well fitted curve in the direction sought with a large enough effect; inconclusive = small, poorly fitted or top-dose-only effect, or another doubt; inactive = no such curve, though single readings can be large; an effect the other way counts as inactive or inconclusive. Potency is the fitted concentration of half-maximal effect.

SMILES	G9a block	BAZ2B block	GLS inh	HP1b binding inh	JMJD2A Tudor
O=C(Nc1ccccc1F)N1CCc2ccccc2C1	56%	-4%	-3%	75%	6%
O=C(NCC1CCOCC1)C1Cc2c(-c3ccccc3Oc3ccccc3)ccnc2O1 (stereo not given)	x	x	4%	x	x
O=[N+]([O-])c1ccc(CC(Cl)c2ccccn2)cc1 (stereo not given)	x	x	-2%	29%	-17%
S=c1[nH]nc(CN2CCCCC2)n1-c1ccc(Cl)cc1	18µM*	-22%	0%	32%	5%
COc1cc(NC(=O)CSc2nc(C)c(C)c(C)n2)c(C)cc1[N+](=O)[O-]	50µM*	3%	2%	32%	-11%
CCOC(=O)C(=C1Nc2ccccc2N1)n1c(-c2cccnc2)nc2ccccc21	x	x	11%	x	x
COc1cccc(N2CCN(C(=O)c3ccc4ccccc4c3)CC2)c1	50µM*	-2%	10%	-20%	u
FCCCOc1ccc(-c2nccc(-c3ccccn3)n2)cc1	160%	75%	-5%	166%	80%
SC(COCc1ccccc1)CN1CCN(Cc2ccc3c(c2)OCO3)CC1 (stereo not given)	22µM*	u	6%	5%	u
O=C(Nc1ccc2nc3n(c(=O)c2c1)CCCCC3)c1ccccn1	25µM*	-27%	2%	9%	-24%
CCN=C1S/C(=C/c2ccc(-c3ccc(F)cc3)o2)C(=O)N1CC	35µM*	-32%	72%	36%	28%
Cc1ccc(N=Cc2sc(O)c3ccccc23)cc1	8.9µM*	33%	1%	67%	14%[57.1 µM]
Nc1nnc(CC(=O)N/N=C\c2cc([N+](=O)[O-])ccc2O)s1	u	28µM*	-2%	29%	u
COc1ccc(C(=O)Nc2ccccc2N2CCCC2)cc1S(=O)(=O)N1CCOCC1	10µM*	2%	28%	2%	-29%
CCOc1cc2nc3c4ccccc4n(C)c3nc2cc1OCC	-7%	43%	0%	73%	-15%
Clc1ccc(CSc2ccc(-c3ccco3)nn2)cc1	-46%	5%	5%	23%	4%
CN1CCN(C(=O)CCN2C(=O)/C(=C\c3ccc(Cl)cc3Cl)SC2=S)CC1	x	u	-4%	u	16µM*
CCOc1cc(C(=O)Nc2cc3c(cc2N2CCCC2)n(C)c(=O)n3C)cc(OCC)c1OCC	x	89µM*	-1%	32%	-29%
Cc1[nH]c2ccccc2c1C(=O)COC(=O)c1ccc([N+](=O)[O-])s1	32µM*	u	-4%	-6%	u
Cn1c(=O)c2c(nc(CN3CCN(Cc4ccccc4)CC3)n2Cc2ccc(Cl)cc2)n(C)c1=O	45µM*	-26%	8%	12%	u
Cc1ccc(-n2ncc(C(=O)N3CCc4ccccc4C3)c2NC(=O)c2ccco2)cc1C	25µM*	-11%	-2%	15%	-17%
Cn1c2c(c(=O)n(C)c1=O)C(c1ccccc1F)C(C#N)=C(N)O2 (stereo not given)	16µM*	-6%	0%	54%	-13%
NC(Cc1ccc(C(F)(F)F)cc1)c1csc(Nc2ccc(S(N)(=O)=O)cc2)n1 (stereo not given)	x	x	0%	x	x
CCNc1c(NC(=O)c2ccccc2OCC)c(=O)oc2ccccc12	6%[59 µM]	-1%	6%	5%	-10%
COc1cc(C(=O)NS(=O)(=O)c2ccccc2C)ccc1Cc1cn(C)c2ccc(NC(=O)OC3CCCC3)cc12	u	50µM*	1%	x	x
SMILES	G9a block	BAZ2B block	GLS inh	HP1b binding inh	JMJD2A Tudor
CCC(C)Sc1cc(-c2nc3ccccn3c2NC2CCCCC2)ccc1OC (stereo not given)	9%[2.33 µM]	u	u	4%	79µM*
Cc1nc(C)c(-c2csc(Nc3ccc(O)c(C(=O)O)c3)n2)s1	79µM*	u	u	-8%	-29%
O=C(Nc1nc2n(n1)C(c1ccccc1)C=C(c1ccc(Cl)cc1)N2)c1ccco1 (stereo not given)	u	79µM*	-6%	11%	u
COc1cc(/C=N/S(=O)(=O)CCc2ccccc2)ccc1O	13%[59 µM]	-4%	58%	19%	-10%
CNS(=O)(=O)c1cccc(C(=O)OC2CCCCC2=O)c1 (stereo not given)	13µM*	-1%	3%	14%	-2%
COc1ccc2[nH]c(O)c(N=NC(=O)c3ccc(NS(=O)(=O)c4cccs4)cc3)c2c1	-3%[12.7 µM]	50µM*	-6%	24%	u
COc1ccc(-c2[nH]c(-c3ccc4c(c3)OCO4)nc2-c2ccccc2)cc1	u	u	-5%	-21%	u
COC(=O)c1ccc(NC(=O)C2CCN(C(=O)c3cc(OC)c(OC)c(OC)c3)CC2)cc1	10µM*	-31%	0%	12%	45µM*
CC(C(=O)Nc1cc([N+](=O)[O-])ccc1Cl)N1CCN(c2ccc(O)cc2)CC1 (stereo not given)	7.9µM*	-34%	31%	71µM*	25µM*
O=C(O)CSCc1nc2scc(-c3ccccc3)c2c(=O)[nH]1	50µM*	-24%	-10%	11%	-5%[57.1 µM]
Cc1ccc(NC(=O)c2ccc(Cl)c(N3C(=O)C=CC3=O)c2)cc1	-40%[0.501 µM]	22µM*	-9%	u	7.9µM*
O=C(O)C(Cc1ccccc1[N+](=O)[O-])N1C(=O)c2ccccc2C1=O (stereo not given)	x	x	u	25%	-5%
COc1ccc2c(c1)c(=O)c(S(=O)(=O)c1ccc(Cl)cc1)cn2Cc1cc(C)ccc1C	-11%[59 µM]	-4%	8%	33%	-3%
CC(c1ccccc1)n1c(-c2ccc(Cl)cc2)n[nH]c1=S (stereo not given)	x	-35%	-21%	33%	-34%
Cc1cccc(NC(=O)Cn2c(=O)n(CCCS(=O)(=O)C3CCCCC3)c(=O)c3ccccc32)c1	9%[59 µM]	-20%	20%	15%	-9%
Cc1ccc(C2=NN(C3=NN=C(N)Cc4ncnn43)C(O)(C(F)(F)F)C2)cc1 (stereo not given)	42%	9%	-2%	40%	-2%
CC1CC(C)CN(C(=O)c2ccc(NS(=O)(=O)c3ccc4[nH]c(=O)[nH]c4c3)cc2)C1 (stereo not given)	50µM*	-5%	6%	9%	-10%
CC(=O)OCC(NC(=O)C(Cc1ccccc1)NC(=O)OC(C)(C)C)C1OC(n2cc(C)c(=O)[nH]c2=O)C(OC(C)=O)C1OC(C)=O (stereo not given)	x	x	x	20%	-6%
O=C(NCc1ccc2c(c1)OCO2)c1cc2c(s1)CSC2	35µM*	-34%	19%	-2%	-28%
CC(C)Cc1ccc(S(=O)(=O)N2CCC(c3ccncc3)CC2)cc1	0%[59 µM]	0%	-12%	60%	-7%
NC(=O)C1CCCc2c1n(Cc1ccccc1)c1ccccc21 (stereo not given)	9%	-12%	1%	-12%	-31%
O=c1c(-c2ccc(F)cc2)nc2cnc(N3CCNCC3)nc2n1C1CC1	13%[0.501 µM]	x	x	x	x
CCc1ccccc1NC(=O)CCn1cccn1	7%[59 µM]	-2%	0%	62%	-7%
COc1ccc2cc(C(=O)N(C)CC(=O)Nc3ccccc3Br)ccc2c1	8.9µM*	3%	18%	37%	-11%
Cc1ccc(Cl)cc1NC(=O)CN1C(=O)C(C)(C)c2cc(S(=O)(=O)N3CCCCC3)ccc21	0%[59 µM]	-13%	2%	6%[57 µM]	-17%
